CHX counter = Cycloheximide Counterscreen for Small Molecule Inhibitors of Shiga Toxin; max response, %; cell reporter, cycloheximide protein synthesis inhibition counterscreen; 12% of 300,000 active; in the data active = max response mostly above about 13%, no sharp cut-off; inactive = mostly below about 14%; note: read at 38.3 µM for the half of the compounds with a filed dose; 0% is about no effect
Pf growth 48h = Primary qHTS for delayed death inhibitors of the malarial parasite plastid, 48 hour incubation; P. falciparum luciferase growth in erythrocytes, 48 h; Potency, µM (series often up to 28.7 µM), inactives show top-dose activity change, negative = inhibition, hits mostly inhibitors; 5.9% of 310,000 active; note: potency is the fitted concentration of half-maximal effect; % is set by controls: 0 for no effect and ±100 for the full control effect
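Erythrocytes infected with P. falciparum carrying an integrated firefly luciferase reporter (2% hematocrit, 0.1% parasitemia final) were exposed to compounds in RPMI 1640 with 0.5% Albumax at 37 C, 5% CO2. Growth inhibition was scored as reduced luminescence.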
Shiga toxin inh = A qHTS for Small Molecule Inhibitors of Shiga Toxin | inhibition, % at 38.7 µM | 9.2% of 290,000 active | Vero cells, Shiga toxin protein synthesis inhibition reporter; in the data active = inhibition mostly above about 28%, no sharp cut-off; inactive = mostly below about 43%; note: 0% is about no effect
Pf growth 96h = Primary qHTS for delayed death inhibitors of the malarial parasite plastid, 96 hour incubation; AID 504834, 2011; Potency, µM (highest dose often 28.7 µM), without a hit: at the top dose activity change, negative = inhibition, actives largely listed as inhibitors; 6.9% of 320,000 active; P. falciparum luciferase reporter growth, 96 h; note: potency is the fitted concentration of half-maximal effect; % is set by controls: 0 for no effect and ±100 for the full control effect
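96 h incubation, 37 C, 5% CO2, of luciferase-reporter P. falciparum-infected RBCs (2% hematocrit, 0.05% parasitemia final) with test compounds; endpoint luminescence.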
FBPA Giardia inh = qHTS Assay for Inhibitors of Fructose-1,6-bisphosphate Aldolase from Giardia Lamblia; A8B2U2; purified Giardia FBPA; Potency, µM (doses to about 59.6 µM), for inactives: top-dose activity, negative = inhibition, actives largely listed as inhibitors; 0.71% of 290,000 active; AID 2451, 2010; note: potency is the fitted concentration of half-maximal effect; % is set by controls: 0 for no effect and ±100 for the full control effect; nearly all actives have a fitted effect of over 55% in size
Target sequence (A8B2U2 whole entry, looked up): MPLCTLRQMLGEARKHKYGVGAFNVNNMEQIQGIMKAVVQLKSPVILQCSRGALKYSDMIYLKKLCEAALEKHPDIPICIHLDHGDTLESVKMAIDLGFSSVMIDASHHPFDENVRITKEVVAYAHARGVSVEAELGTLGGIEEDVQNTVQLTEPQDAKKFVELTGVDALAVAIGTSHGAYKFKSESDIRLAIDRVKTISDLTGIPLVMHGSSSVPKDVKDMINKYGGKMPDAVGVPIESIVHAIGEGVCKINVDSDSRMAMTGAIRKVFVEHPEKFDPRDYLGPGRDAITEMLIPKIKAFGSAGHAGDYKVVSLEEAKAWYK
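40 nM FBPA preincubated 10 min at RT with compound (up to 57.5 uM final), then substrate plus GAPDH/TPI/NAD/arsenate coupling and diaphorase/resazurin added. Fluorescence read after 20 min at RT, 525/598 nm.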
NS1 function inh = qHTS Assay for Inhibitors of Influenza NS1 Protein Function; 0.4% of 270,000 active; AID 2326, 2010; Potency, µM (titrated, usually from 46.1 µM), inactives show at the top dose activity, positive = more growth; calls by dose curve; note: potency is the fitted concentration of half-maximal effect; actives are rising curves; nearly all actives have a fitted effect of over 50% in size
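OD600 was taken as the measure of yeast growth restored by compound in an NS1-expressing S. cerevisiae strain. Cells had been washed out of glucose medium and diluted 1:100 into galactose -URA medium, pH 6.0.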
Numbers without * were called inactive; ? = inconclusive; . = no result given; [ ] = dose if it differs, or a comment. An excerpt weighted towards active compounds, which were near 21% of everything screened. Unless noted, calls come from the whole dose curve; as a rule, active = well fitted curve in the direction sought with a large enough effect; inconclusive = small, poorly fitted or top-dose-only effect, or another doubt; inactive = no such curve, though single readings can be large; an effect the other way counts as inactive or inconclusive.

SMILES	CHX counter	Pf growth 48h	Shiga toxin inh	Pf growth 96h	FBPA Giardia inh	NS1 function inh
CC(C)N1CCc2c(sc(NC(=O)c3ccc(S(=O)(=O)N4CCOCC4)cc3)c2C(N)=O)C1	1	?	17	4.1µM*	-9%	-41%
O=C1[C@H]2[C@H](ON3CCCC[C@H]23)C(=O)N1c1ccc(Cl)cc1	7	117%	1	5%	1%	-3%
CN(C(=O)C1CCOC1)c1nnc(-c2ccccn2)s1 (stereo not drawn)	30*	116%	86*	13µM*	4%	3%
O=C(CCc1ccccc1)Nc1ccc2c(c1)C(=O)OC2	10*	-1%	29	57%	7%	-4%
Cc1c(C(=O)Nc2ccc3c(c2)CCC3)cccc1[N+](=O)[O-]	95*	105%	125*	?	-7%	2%
Cn1c(SCCSc2nnc(-c3ccccc3)n2C)nnc1-c1ccccc1	-3	0%	30	?	5%	3%
Cc1ccccc1NC(=O)Nc1ccccn1	28*	32%	.	?	-13%	-8%
O=c1[nH]c(Cc2cccc(C(F)(F)F)c2)nc2ccccc12	-7	?	-10	-5%	-4%	5%
OC1CCCN(Cc2nc(Cc3ccccc3Cl)no2)C1 (stereo not drawn)	17*	40%	28	10µM*	-4%	2%
O=C(COC(=O)c1ccccc1Br)Nc1ccc(F)cc1	36*	30%	98*	12%	-9%	-5%
O=C(c1ccncc1)N1CCC2(CC1)CCN(c1ccccc1)CC2	.	.	.	.	9%	.
Cc1ccc(-n2ncc(N(C)C)c(Cl)c2=O)cc1	29*	288%	55*	146%	2%	18%
O=C(Nc1ccccc1)N1CCCC2(CCN(C(=O)c3ccco3)CC2)C1	.	.	.	.	5%	.
CN(C)C(=O)C1Cc2ccccc2CN1S(=O)(=O)c1cccs1 (stereo not drawn)	-3	-20%	10	36%	4%	-1%
N#CC1=C(N)C(C#N)(C#N)[C@H](c2c(F)cccc2F)[C@H]2CC3(CC=C12)OCCO3	-2	5.2µM*	-3	79%	?	?
Cc1cccc(OCC(=O)Nc2cc(C)c(C)cc2O)c1	10	3.7µM*	30	-19%	13%	-39%
O=C(Nc1ccccc1C(F)(F)F)c1cc2ccccc2o1	32*	212%	.	?	-2%	11%
COc1ccc(OCC2Cc3c(-c4ccccc4)nc4c(c3CO2)CN(CCOc2ccccc2)CC4)cc1 (stereo not drawn)	.	.	.	.	0%[12.9 µM]	.
O=C(Nc1ccccc1)/C(=C\c1cccs1)NC(=O)c1ccccc1	3	20%	-3	1.5µM*	9%	-2%
CCn1c(CCCCc2n[nH]c(=S)n2CC)n[nH]c1=S	6	4%	8	18%	-25%	3%
CC1=CC2=NC(=O)/C(=C\c3ccc(-c4ccc(Cl)cc4)o3)C(=N)N2O1	18*	47%	0	?	3%	13%
CC(NC(=O)c1ccccc1)c1nnc(SCC(=O)NC2CCCC2)n1C (stereo not drawn)	-3	-16%	-7	4%	.	3%
Cn1cc(Cl)c(C(=O)OCC(=O)Nc2nc(-c3ccc(Br)cc3)cs2)n1	22*	162%	65*	301%	2%	0%
CCOC(=O)c1c(NC(=S)Nc2ccc(OCC)cc2)sc2c1CCN(C)C2	18*	8.3µM*	36	3.7µM*	?	-8%
NC(=O)c1c(NC(=O)c2ccco2)sc2c1CCC2	22*	.	44*	164%	0%	-42%
SMILES	CHX counter	Pf growth 48h	Shiga toxin inh	Pf growth 96h	FBPA Giardia inh	NS1 function inh
COc1ccccc1NC(=O)Nc1ccc(C(=O)N2CCCCC2)cc1	27*	181%	80*	329%	0%	-2%
O=[N+]([O-])c1ccc(NC(=S)NCCc2ccc(Cl)cc2)cc1	5	2.3µM*	-7	1.9µM*	-4%	-46%
CC1CCC2(CC1)NC(=O)N(NC(=O)c1ccc(OC(C)C)cc1)C2=O (stereo not drawn)	.	13%	.	28%	.	.
CCOC(=O)c1ccc(NC(=O)CN2C(=O)NC3(CCCCCC3)C2=O)cc1	8	-2%	8	11%	0%	.
COc1ccccc1/C=N/Nc1nc(C)cc(C)n1	34*	30%	89*	-16%	?	4%
CCN(CC)C(=O)Cn1cc(C(=O)C2CC2)c2ccccc21	1	-18%	-5	-20%	0%	3%
OCC[C@H]1C[C@@H](O)[C@H](O)[C@@]2(OCc3ccccc32)O1	.	25%	.	70%	.	.
COCCn1c(=O)c(-c2cc(F)cc(F)c2)nc2cnc(N3CCOCC3)nc21	.	.	.	.	7%	.
CC1CCCCC1NCc1cccc([N+](=O)[O-])c1 (stereo not drawn)	12	-3%	42*	25%	-27%	1%
CCOc1ccc(N2CC(C(=O)NCCc3c[nH]c4ccc(C)cc34)CC2=O)cc1 (stereo not drawn)	-6	-17%	-5	26%	-14%	12%
COc1ccc(C(=O)NCc2ccncc2)cc1S(=O)(=O)N1CCOCC1	.	-12%	.	?	.	.
COc1ccc2ccc(=O)oc2c1	-1	7%	-22	-2%	-5%	6%
COc1ccccc1-c1noc(CCCC(=O)NC2CCCCC2)n1	-5	-28%	5	9%	-7%	-4%
COc1cc(NC(C)=O)ccc1NC(=O)c1cc2ccccc2o1	16*	3%	21	12µM*	2%	4%
C=CCn1c(COc2ccc(Cl)cc2)nnc1SCc1ccc(C#N)cc1	-3	?	23	-25%[5.75 µM]	-9%	-175%
Cc1cccc(-n2nc(C)cc2N)c1	13	66%	-8	117%	-10%	12%
CC(C)C(C)NC(=O)COn1nnc2ccc(S(=O)(=O)N3CCOCC3)cc21 (stereo not drawn)	.	-6%	.	?	.	.
CC1(C(=O)N/N=C/c2ccccc2)CC1(Br)Br (stereo not drawn)	18	35%	16	?	0%	2%
Oc1c(N=NC(=S)Nc2ccccc2F)c2ccccc2n1Cc1ccccc1	2	?	-3	7%	-2%	.
O=c1[nH]c(SCc2ccccc2)nc2ccsc12	36*	22%	24	38%	-9%	.
CCCN(CCC)C(=O)C1CCN(c2ccc(S(=O)(=O)N3CCOCC3)cc2[N+](=O)[O-])CC1	2	?	-6	5.2µM*	.	-2%
S=C1NCCOCCOCCOCCOCCN1	-5	13%	-16	.	-15%	8%
